IL-1B inflam inh: inflammasome signaling inhibition, IL-1 beta readout | activity change, % at 57.5 µM | THP-1 LPS/ATP IL-1B secretion, AlphaLISA, 16 h; stronger effect = lower value | 360,000 tested, 4.7% active; in the data active means activity change below about -50%; inconclusive means mostly about -30% to -49%
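THP-1 cells pretreated 1 hr with compounds (up to 57.5 uM final), then stimulated with LPS (250 ng/mL final) plus ATP (1.25 mM final); secreted IL-1B measured by AlphaLISA after 16 hr, decreased signal indicating inhibition.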
HT1080 IDH1KD tx: kills HT-1080 cells with IDH1 knockdown | HT-1080 IDH1 knockdown viability, ATP luminescence, 48 h | AID 686971 | Potency, µM (doses to about 46.1 µM), without a hit: top-dose activity, negative = toxicity, actives largely listed as cytotoxic | 360,000 tested, 2% active;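 further: potency means the concentration at half of the fitted maximal effect; 0% = DMSO wells and -100% = cell-free medium wells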
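Cytotoxicity counter-line: IDH1KD HT-1080, 48 h, CellTiter-Glo. Curves classed by r2, magnitude and activity.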
TDP1 cell CPT: DT40-hTDP1 cell growth loss with CPT; chicken DT40 Tdp1-/-;hTDP1 cells + 20 nM CPT, ATP luminescence, 48 h; Potency, µM (top dose mostly 46.2 µM), inactives show top-dose activity change, negative = growth inhibition, hits mostly inhibitors; 420,000 tested, 12% active; AID 686979; further: potency means the concentration at half of the fitted maximal effect; nearly all actives have a fitted effect of over 55% in size
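Chicken DT40 Tdp1-/- cells complemented with human TDP1, 400 cells/well, exposed to compounds plus 20 nM camptothecin for at least 48 h at 37 C; viability read as ATP content by CellTiter-Glo luminescence.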
DT40 TDP1 no CPT: qHTS for Inhibitors of human tyrosyl-DNA phosphodiesterase 1 (TDP1): qHTS in cells in absence of CPT. Potency, µM (top dose mostly 46.2 µM), without a hit: top-dose activity change, negative = growth inhibition, usual class: inhibitors. 420,000 tested, 15% active. AID 686978, 2013. DT40 Tdp1-/- hTDP1 cells, no CPT, ATP luminescence, 48 h; further: potency means the concentration at half of the fitted maximal effect; nearly all actives have a fitted effect of over 55% in size
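Compound effects on proliferation are scored in DT40 Tdp1-/-;hTDP1 cells in the absence of CPT. ATP levels (CellTiter-Glo luminescence) are recorded after a ≥48 hr, 37 °C incubation.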
HT1080-NT tox: kills 2HG-producing HT-1080-NT fibrosarcoma cells; HT-1080-NT fibrosarcoma viability, CellTiter-Glo ATP luminescence, 48 h; Potency, µM (doses to about 46.1 µM), without a hit: at the highest dose activity, negative = less viability, hits mostly cytotoxic; 360,000 tested, 1.6% active; AID 686970;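 further: NT is the 2HG producing partner of a matched IDH1 knockdown line; potency means the concentration at half of the fitted maximal effect; 0% = DMSO-treated cells and -100% = media-only wells without cells; nearly all actives have a fitted effect of over 55% in size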
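Viability of the 2HG-overproducing fibrosarcoma line after 48 hours of compound exposure at 37 degrees C was determined by luminescence with CellTiter-Glo, and concentration-effect curves were then fitted and categorized.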
An asterisk follows results filed as active; i = inactive; u = inconclusive; x = no result given; ! = not confirmed by another sample. Compounds with a hit are over-represented: about 19% of the library has one in this group of screens. Unless noted, the call rests on the fitted dose curve; in most records, active means well fitted curve in the direction sought with a large enough effect; inconclusive means small, poorly fitted or top-dose-only effect, or another doubt; inactive means no such curve, though single readings can be large; an effect the other way counts as inactive or inconclusive. Unless noted, on the % scale 0 is the no-effect control and ±100 the full control effect.

SMILES	IL-1B inflam inh	HT1080 IDH1KD tx	TDP1 cell CPT	DT40 TDP1 no CPT	HT1080-NT tox
Cc1ccc(-n2nnnc2SCC(=O)NC2CCS(=O)(=O)C2)c(C)c1 (centres undefined)	23.4	-1.4%	-13.4%	-19.5%	11.4%
CCOc1ccc(CCNC(=O)Cn2c(-c3nonc3N)nc3ccccc32)cc1OCC	-3.2	-11.0%	10µM*	12.6µM*	-4.3%
CCc1nnc(NC(=O)c2ccc(S(=O)(=O)N(CCOC)CCOC)cc2)o1	17.1	12.2%	-3.9%	2.4%	3.5%
COc1ccc(NC(=O)c2cccc3c(-c4ccc(OC)cc4C)coc23)cc1	22.5	u	u	u	u
CCn1c(SCC(=O)NC2CCCCC2)nnc1-c1cccnc1	0.0	12.7%	15.0%	-0.1%	10.4%
CC(Oc1ccc(Cl)cc1Cl)C(=O)Nc1cccc(O)c1 (centres undefined)	-11.2	19.0%	-15.5%	0.1%	23.9%
CC(=O)N1CCc2c(sc3c2c(=O)n(-c2ccc(C)cc2)c(=O)n3CC(=O)Nc2ccccc2)C1	x	x	u	16.4µM*	x
CC(=O)Nc1cccc(C(=O)/C=C/c2ccco2)c1	-70.9*	0.9%	u	u	12.5%
OC(c1ccccc1)(c1ccccc1)c1ncc[nH]1	1.9	29.0%	1.1%	0.9%	0.0%
CN1C(C(=O)NCCc2cccs2)CC2Cn3c(nc4cc5ccccc5cc43)C21 (centres undefined)	15.8	-0.9%	-23.2%	u	0.4%
Cc1ccc(OCC(=O)N(Cc2ccc(Cl)cc2)Cc2ccco2)cc1C	x	x	u	20.6µM*	x
O=C(CCCSc1nc2ccccc2c(=O)[nH]1)c1ccc(F)cc1	0.0	-14.8%	11.6µM*	u	-6.3%
COc1cc(NC(=O)CN2C(=O)COc3ccccc32)cc(OC)c1	-0.3	-3.3%	-15.8%	-10.3%	-1.6%
CN(Cc1ccccc1)C(=O)C1CCCN(Cc2cccc(Cl)c2)C1 (centres undefined)	37.1	u	u	23.1µM*!	u
COCCNC(=O)C1(C)CCCN(Cc2c(C)nn(-c3ccccc3)c2C)C1 (centres undefined)	8.9	17.8%	4.2%	-5.9%	20.4%
COc1ccccc1-n1c(SCC(=O)N2CCc3ccccc32)nc2c(c1=O)SCC2	-16.5	-18.4%	9.2µM*	7.31µM*	-25.8%
Cc1ccc(Cl)cc1-n1c(=O)c2sc3ccccc3c2n(Cc2ccccc2)c1=O	x	x	23.1µM*	5.8µM*	x
CCOC(=O)N1CCc2c(sc(NC(=O)c3ccc(S(=O)(=O)N4CCCC4)cc3)c2C#N)C1	11.0	0.5%	20.6µM*	14.6µM*	-19.2%
NC(=O)c1ccc(NC(=O)COC(=O)CC23CC4CC(CC(Br)(C4)C2)C3)cc1	9.8	2.7%	-1.8%	-15.0%	-5.4%
CCOc1cccc(C(=O)Nc2cc(C)c(O)c(-c3nc4ncccc4o3)c2)c1	x	x	-6.3%	-11.1%	x
CCOc1ccc(C(=O)Nc2cccc(-c3cc4ccccc4oc3=O)c2)cc1[N+](=O)[O-]	0.6	-6.4%	23.1µM*	23.1µM*	3.4%
COc1ccccc1N1CCN(C(=O)Cn2nc(C(F)(F)F)c3c2CCC3)CC1	-4.0	-2.7%	-20.1%	-25.7%	-5.9%
Cc1ccc(SCCNC(=O)c2ccccc2)cc1	5.7	5.5%	-1.1%	-22.1%	9.4%
Cc1cccc(NC(=O)c2ccc3nc(CCc4ccccc4)oc3c2)c1C	x	x	18.4µM*	u	x
Cc1ccc(-c2nnc3ccc(SCC(=O)c4ccccc4)nn23)cc1	x	x	u	14.1µM*	x
SMILES	IL-1B inflam inh	HT1080 IDH1KD tx	TDP1 cell CPT	DT40 TDP1 no CPT	HT1080-NT tox
Cc1c(C)n(Cc2ccccc2)c2ncnc(N)c12	-6.5	-14.3%	14.6µM*	23.1µM*	-7.4%
O=S(=O)(NCc1ccccn1)c1cc(C(F)(F)F)ccc1Cl	5.5	9.1%	u	-18.1%	7.0%
CC(=O)Nc1ccc(C(=O)/C=C/c2ccco2)cc1	-7.4	-0.2%	20.6µM*	u	0.8%
COCCCN1C(=O)C(CC(=O)NC2CC2)CC(C(=O)N(C(C)C)C(C)C)=C1C (centres undefined)	0.0	17.2%	-4.3%	-8.8%	29.6%
CC(=O)Nc1cccc(/C(C)=N/NS(=O)(=O)c2ccc(C)cc2)c1	-4.8	16.5%	14.3%	-2.7%	11.8%
CC1=C(c2ccc(F)cc2)S(=O)(=O)N=C1N1CCC(C(=O)NCCc2ccco2)CC1	x	x	-6.2%	-22.0%	x
CCn1c(O)c(/C=C2\C=NN=C2c2ccc(C)cc2)sc1=S	-12.0	4.5%	0.0%	-19.1%	12.6%
CCCc1[nH]n(-c2ccc(F)cc2)c(=O)c1C=NCC1CCCO1 (centres undefined)	23.1	9.9%	10.3%	-0.3%	8.3%
C/C(=N\Nc1nc(N2CCOCC2)nc(N2CCOCC2)n1)c1cccc([N+](=O)[O-])c1	-3.3	4.8%	4.4%	-17.4%	1.1%
Cc1cccc(N(C(=O)c2snc(C(N)=O)c2N)C(C(=O)NCC2CCCO2)c2ccc(N(C)C)cc2)c1 (centres undefined)	-16.3	13.8%	29.1µM*	u	14.0%
CCOC(=O)c1c(NC(=O)CC2Sc3ccc(C(F)(F)F)cc3NC2=O)sc(C)c1C (centres undefined)	3.6	23.8%	u	u	7.8%
COc1ccc(C)c2sc(N3CCN(C(=O)c4ccco4)CC3)nc12	x	x	18.4µM*	18.4µM*	x
CCCC(=O)Nc1c2c(nc3ccccc13)N(c1ccccc1)CC2	0.0	25.9µM*	u	u	u
C=C[C@@H]1c2ccccc2N(S(=O)(=O)c2ccc(C)cc2)[C@H](c2ccc(C(F)(F)F)cc2)C1(C#N)C#N	13.3	15.4%	23.1µM*	11.6µM*	9.5%
CCN(CC)C(=O)Cn1cc(S(=O)(=O)CC(=O)Nc2ccc(F)cc2F)c2ccccc21	-3.2	-6.3%	-22.7%	-1.8%	0.0%
Cc1ccnc(NC(=O)CCC(=O)N(CC(=O)NC(C)(C)C)c2ccc(F)c(Cl)c2)c1	-16.3	-15.6%	-27.0%	-5.2%	-4.2%
Clc1cccc(N2CCN(c3ncnc4c3nc3n4CCCC3)CC2)c1	x	x	16.4µM*	20.6µM*	x
CCOc1ccccc1NC(c1nnc(-c2ccccc2)o1)c1ccc(F)cc1Cl (centres undefined)	x	x	u	20.6µM*	x

From PubChem
